The test system of experiment [1] is Plasmodium falciparum Sir2 (PF13_0152, Sir2A). Put plainly: pfSir2 binders on small-molecule microarrays, primary screen, biochemical, small-molecule microarray, 635 nm fluorescence (AID 1098).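 Note: score merges spot fluorescence intensity with its signal-to-noise ratio.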 The conditions noted are these: small-molecule microarray binding, fluorescence 635 nm; higher = more signal.
A short description of experiment [2]: small-molecule microarray binders of probe aDKK1, primary screen, biochemical, biotinylated probe, 635/667 nm fluorescence (AID 1099).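 Note: score merges 667nm spot fluorescence with signal to noise across triplicate slides; reference of the scale not given here.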 As to conditions: higher = more signal.
Experiment [3] is described as follows: small-molecule microarray binders of probe aCHRDL2, primary screen, biochemical, biotinylated probe, 635/667 nm fluorescence (AID 1100). The conditions noted are these: higher = more signal.
The nature of experiment [4]: splicing luciferase reporter signal modulators, primary screen, spliceosome inhibition project, cell-based, HEK293, splice +/- reporter (AID 1101).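 Note: HEK293 cells carrying a splicing-competent luciferase reporter gene; test concentration not given here.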 As to conditions: luminescence, 24 h, higher = more signal, called active from +8 up or from −8 down.
In experiment [5] the target is Fibroblast growth factor 10 (Homo sapiens) (UniProt O15520). Put plainly: FGF10 binders on small-molecule microarrays, primary screen, biochemical, small-molecule microarray, 635 nm fluorescence (AID 1102). As to conditions: FGF10 binding, fluorescence 635 nm, higher = more signal.
Chain of Fibroblast growth factor 10 (Homo sapiens) (O15520 whole entry, looked up): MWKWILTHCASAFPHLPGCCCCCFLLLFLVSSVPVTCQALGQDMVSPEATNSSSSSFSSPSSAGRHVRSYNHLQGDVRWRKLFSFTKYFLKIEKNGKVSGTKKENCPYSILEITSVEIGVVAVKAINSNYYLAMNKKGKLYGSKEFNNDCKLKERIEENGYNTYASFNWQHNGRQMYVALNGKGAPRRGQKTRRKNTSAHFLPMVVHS
For experiment [6], the system named is glycogen synthase kinase-3 (GSK3A per assay name; protocol says GSK3B). The experiment is described as follows: GSK3 binders on small-molecule microarrays, primary screen, biochemical, small-molecule microarray, 635 nm fluorescence, GSK3A (AID 1103). Note: the record names both GSK3A and GSK3B. As to conditions: small-molecule microarray binding, fluorescence 635 nm; higher = more signal.
Experiment [7] deals with Epidermal growth factor receptor (Homo sapiens) (UniProt P00533). The experiment is described as follows: EGFR binders on small-molecule microarrays, primary screen, biochemical, small-molecule microarray, 635 nm fluorescence (AID 1104).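 Note: score merges 667 nm emission intensity with spot signal to noise over triplicate slides.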 The conditions noted are these: EGFR binding, higher = more signal.
Chain of Epidermal growth factor receptor (Homo sapiens) (P00533 whole entry, looked up): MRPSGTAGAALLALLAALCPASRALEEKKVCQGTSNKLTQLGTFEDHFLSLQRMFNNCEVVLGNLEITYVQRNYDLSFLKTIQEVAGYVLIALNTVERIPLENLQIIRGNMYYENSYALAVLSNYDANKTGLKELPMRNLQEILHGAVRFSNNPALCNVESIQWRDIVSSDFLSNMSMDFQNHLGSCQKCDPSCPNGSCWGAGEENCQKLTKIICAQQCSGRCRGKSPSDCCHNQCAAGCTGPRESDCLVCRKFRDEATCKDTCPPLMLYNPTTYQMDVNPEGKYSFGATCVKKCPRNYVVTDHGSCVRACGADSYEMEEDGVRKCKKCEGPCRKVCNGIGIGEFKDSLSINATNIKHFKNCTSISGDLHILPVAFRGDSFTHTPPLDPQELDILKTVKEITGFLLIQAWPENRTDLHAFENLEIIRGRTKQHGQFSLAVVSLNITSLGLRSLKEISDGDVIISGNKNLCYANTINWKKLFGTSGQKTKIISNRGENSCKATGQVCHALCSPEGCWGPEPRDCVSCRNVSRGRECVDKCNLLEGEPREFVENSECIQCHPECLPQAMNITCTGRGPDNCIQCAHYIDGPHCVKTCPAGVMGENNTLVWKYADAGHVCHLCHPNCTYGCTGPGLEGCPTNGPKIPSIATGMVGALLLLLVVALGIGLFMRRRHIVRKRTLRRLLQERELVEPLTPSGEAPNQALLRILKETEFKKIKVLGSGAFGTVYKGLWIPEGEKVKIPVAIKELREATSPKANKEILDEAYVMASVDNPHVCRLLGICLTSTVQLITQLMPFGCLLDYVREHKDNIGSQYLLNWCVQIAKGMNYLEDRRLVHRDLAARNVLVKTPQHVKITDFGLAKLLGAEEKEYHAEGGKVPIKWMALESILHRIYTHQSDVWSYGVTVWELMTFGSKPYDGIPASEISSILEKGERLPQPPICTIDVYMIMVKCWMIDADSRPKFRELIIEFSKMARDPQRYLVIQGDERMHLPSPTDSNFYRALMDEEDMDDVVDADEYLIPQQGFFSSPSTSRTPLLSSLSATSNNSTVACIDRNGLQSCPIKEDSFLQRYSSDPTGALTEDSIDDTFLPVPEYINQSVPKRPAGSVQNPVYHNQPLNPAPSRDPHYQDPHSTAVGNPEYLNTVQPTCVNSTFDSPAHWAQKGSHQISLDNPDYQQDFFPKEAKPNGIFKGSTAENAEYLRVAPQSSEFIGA
For experiment [8], the target named is Follistatin-related protein 3 (Homo sapiens) (UniProt O95633). The experiment is described as follows: FSTL3 binders on small-molecule microarrays, primary screen, biochemical, small-molecule microarray, 635 nm fluorescence (AID 1105).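 Note: score merges emission near 667 nm and signal to noise per printed spot across three slides.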 As to conditions: FSTL3 binding, higher = more signal.
Chain of Follistatin-related protein 3 (Homo sapiens) (O95633 whole entry, looked up): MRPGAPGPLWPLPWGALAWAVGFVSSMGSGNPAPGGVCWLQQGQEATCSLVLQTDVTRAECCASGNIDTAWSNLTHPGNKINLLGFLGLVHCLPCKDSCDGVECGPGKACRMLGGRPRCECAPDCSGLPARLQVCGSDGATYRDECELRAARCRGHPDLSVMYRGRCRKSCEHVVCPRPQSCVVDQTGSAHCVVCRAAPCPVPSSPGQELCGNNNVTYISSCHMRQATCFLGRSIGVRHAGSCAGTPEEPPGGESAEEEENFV
The target in experiment [9] is Dickkopf-related protein 1 (Homo sapiens) (UniProt O94907). The experiment is described as follows: DKK1 binders on small-molecule microarrays, primary screen, biochemical, small-molecule microarray, 635 nm fluorescence scan (AID 1106).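 Note: score merges emission near 667 nm with signal to noise over three replicate slides.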 As to conditions: DKK1 binding, higher = more signal.
Chain of Dickkopf-related protein 1 (Homo sapiens) (O94907 whole entry, looked up): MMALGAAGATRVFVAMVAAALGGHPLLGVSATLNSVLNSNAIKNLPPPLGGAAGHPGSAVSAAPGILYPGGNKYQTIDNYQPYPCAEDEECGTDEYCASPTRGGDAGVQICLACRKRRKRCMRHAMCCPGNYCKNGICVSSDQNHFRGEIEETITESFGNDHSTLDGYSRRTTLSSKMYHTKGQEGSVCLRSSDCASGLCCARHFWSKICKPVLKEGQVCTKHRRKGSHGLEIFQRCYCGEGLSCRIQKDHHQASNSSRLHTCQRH
Experiment [10] deals with Inhibin beta A chain (activin A). The experiment is described as follows: INHBA (activin A) binders on microarrays, primary screen, biochemical, small-molecule microarray, 635 nm fluorescence scan (AID 1107).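 Note: mouse activin A protein probed at 4.33 µg/mL on printed slides; score merges bound-protein fluorescence near 667 nm with spot signal-to-noise.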 The conditions noted are these: small-molecule microarray binding, higher = more signal.

Consider 15 molecules from PubChem BioAssay.

Calls of active or inactive are those of the source.

For `CC(C)CCC[C@@H](C)[C@H]1CC[C@@]2(C)C3=C(CC[C@]12C)[C@@]1(C)CC[C@H](OC(=O)C(C)(C)C)C(C)(C)C1CC3` (stereo not given in full), the composite z-score was -0.0682 in [1]; -0.291 in [2]; -0.636 in experiment [3]; 0.897 in experiment [5]; 0.465 in [6]; 0.837 in experiment [7]. Further, the composite z-score in [8] is 0.619; in experiment [9], 0.683; in experiment [10], -0.312. For the same molecule, the z-score in experiment [4] is -2.09 (inactive).

Consider `CC(C)C[C@H]1NC(=O)[C@H](C)NC(=O)[C@@]23C(=O)N[C@@H](Cc4ccccc4)C2[C@H](C)[C@@]2(C)O[C@H]2C3/C=C/C/C=C\CNC1=O` (stereo not given in full), for which the composite z-score in [1] was 0.0682; in [2], -0.597; in [3], -0.376; in experiment [5], -0.148; in [6], -0.294; in experiment [7], -0.0275. Besides, the composite z-score was 0.461 in [8], 0.29 in [9] and 1.55 in experiment [10]. In addition, in [4], the z-score is 0.271 (inactive).

Turning to `COCCOC(=O)N1C(=O)[C@@]2(c3cc(C#CC4(O)CCCCCC4)ccc31)[C@H](C(=O)NC[C@H](O)c1ccccc1)[C@H]1C(=O)O[C@H](c3ccccc3)[C@H](c3ccccc3)N1[C@@H]2c1ccc(OCCO)cc1`, the composite z-score in experiment [1] was 0.971; in [2], -0.0726; in experiment [3], -0.0689; in [5], 0.68; in experiment [6], 0.673; in experiment [7], 0.429. Further, the composite z-score in experiment [8] came out at 0.834; in [9] it was 0.348; in [10], 0.193. Besides, the z-score in experiment [4] was -1.15 (inactive).

In the case of `COc1ccc([Si](C)(C)[C@@H]2[C@@H](CCO)O[C@]3(C(=O)N(Cc4ccccc4)c4ccc(N5C(=O)COc6ccccc65)cc43)[C@H]2C)cc1`, the composite z-score in experiment [1] is 0.845; in [2], -0.0934; in experiment [3] it was 0.0637; in experiment [5], 0.0677; in experiment [6] it was 0.0368; in experiment [7], -0.0505. The composite z-score in [8] came out at 0.0717; in experiment [9], 0.163; in [10], 0.254. For the same molecule, in experiment [4], the z-score was -1.21 (inactive).

As for `COC(=O)C(CC#Cc1ccc2c(c1)[C@]1(C(=O)N2)[C@H](C(=O)N2CCc3cc(OC)c(OC)cc3C2)[C@H]2C(=O)O[C@H](c3ccccc3)[C@H](c3ccccc3)N2[C@@H]1c1ccc(O)cc1)C(=O)OC`, the composite z-score in experiment [1] was 1.06; in experiment [2], 0.432; in [3], 0.417; in experiment [5], 1.4; in [6], 1.35; in experiment [7], 0.919. Moreover, the composite z-score in experiment [8] is 1.43; in [9], 1.71; in [10], -0.227. In [4], the z-score was 0.362 (inactive).

`C[C@@]1([C@@H](NC(=O)c2cccs2)c2ccc(-c3ccccc3)cc2)C[C@H]1C1CCCCC1`: the composite z-score in [1] was 0.385; in experiment [2], -0.336; in experiment [3], 0.126; in [5], -0.728; in experiment [6] it was -1.74; in experiment [7] it was -0.84. Also, the composite z-score is -0.671 in experiment [8], 0.0374 in [9] and 1.49 in experiment [10]. Moreover, the z-score in experiment [4] is -3.26 (inactive).

On to `CCCCCCCCCCC(O)C1C=CC2C(=O)NC(=O)C2N1Nc1ccccn1` (stereo not given), for which the composite z-score in experiment [1] is 1.07; in experiment [2], 0.482; in experiment [3] it was 0.883; in [5], -0.649; in experiment [6] it was -0.811; in [7] it was -0.689. Besides, the composite z-score in experiment [8] is -0.448; in experiment [9] it was -0.765; in experiment [10] it was 0.997. Further, in [4], the z-score is 0.447 (inactive).

On to `COc1ccc(C#Cc2ccc3c(c2)[C@]2(C(=O)N3)[C@H](C(N)=O)[C@H]3C(=O)O[C@H](c4ccccc4)[C@H](c4ccccc4)N3[C@@H]2c2ccc(O)cc2)cc1`, for which the composite z-score in experiment [1] was determined as 0.818; in experiment [2], 0.153; in experiment [3], 0.411; in experiment [5], 0.904; in experiment [6], 0.491; in experiment [7], 0.248. Also, the composite z-score in experiment [8] was 0.313; in experiment [9], 0.0346; in experiment [10] it was -0.116. Further, the z-score in experiment [4] is 10.5 (active).

For `CN(C)CCCNC(=O)[C@@]1(Cc2ccccc2I)c2ccccc2C(=O)N(Cc2ccccc2Cl)[C@H]1c1ccc(CO)cc1`, the composite z-score in experiment [1] was 1.56; in experiment [2], 0.94; in [3], 1.33; in experiment [5], 0.247; in [6], 0.122; in [7], -1.4. The composite z-score in [8] was -0.509; in [9], -0.83; in experiment [10], 1.03. The z-score in [4] is -3.68 (inactive).

As for `COc1ccc(C#Cc2ccc3c(c2)[C@]2(C(=O)N3)[C@H](c3ccc(OCCO)cc3)N3[C@H](c4ccccc4)[C@H](c4ccccc4)OC(=O)[C@H]3[C@@H]2C(=O)N2CCN(c3ncccn3)CC2)cc1`, the composite z-score was 1.12 in experiment [1]; -0.0149 in [2]; -0.275 in [3]; 0.214 in experiment [5]; 0.693 in experiment [6]; 0.176 in experiment [7]. The composite z-score in experiment [8] was 0.602; in experiment [9], 0.0015; in experiment [10], 0.433. In experiment [4], the z-score is -0.188 (inactive).

As to `COC(=O)C(CC#Cc1ccc2c(c1)[C@]1(C(=O)N2)[C@H](c2ccc(OCCO)cc2)N2[C@H](c3ccccc3)[C@H](c3ccccc3)OC(=O)[C@H]2[C@@H]1C(=O)O)C(=O)OC`, the composite z-score in [1] was 1.78; in [2] it was 1.18; in experiment [3] it was 0.931; in [5], 0.809; in [6], 1.03; in experiment [7], 0.194. In addition, the composite z-score came to 0.808 in experiment [8], 0.119 in experiment [9] and 0.765 in experiment [10]. The z-score in [4] is -0.609 (inactive).

For `C=CCOc1ccc([C@@H]2CC=C(C(=O)OCC)[C@H](c3cccc(Br)c3)N2S(=O)(=O)c2ccc(C)cc2)cc1`, the composite z-score was 0.251 in experiment [1]; 0.735 in experiment [2]; 1.04 in [3]; 0.248 in experiment [5]; -1.11 in [6]; -0.0936 in experiment [7]. The composite z-score was found to be 0.167 in experiment [8], 0.644 in [9] and 1.46 in [10]. Moreover, in experiment [4], the z-score is -0.776 (inactive).

On to `COCCOC(=O)N1C(=O)[C@@]2(c3cc(C#Cc4ccc(OC)cc4)ccc31)[C@H](C(=O)N1CCc3cc(OC)c(OC)cc3C1)[C@H]1C(=O)O[C@H](c3ccccc3)[C@H](c3ccccc3)N1[C@@H]2c1ccc(OCCO)cc1`, for which the composite z-score in experiment [1] is -0.352; in experiment [2] it was 0.218; in experiment [3], -0.0585; in experiment [5], 0.705; in [6] it was 1.03; in experiment [7], 0.595. Moreover, the composite z-score in experiment [8] worked out at 0.997; in experiment [9], 0.588; in [10] it was 0.115. Also, in experiment [4], the z-score is -0.32 (inactive).

With `CCCCC(CC)C(O)C1C=CC2C(=O)NC(=O)C2N1Nc1ccccn1` (stereo not given), the composite z-score is 0.768 in experiment [1]; 0.189 in experiment [2]; 0.471 in experiment [3]; 0.327 in [5]; 0.493 in experiment [6]; -0.035 in experiment [7]. The composite z-score worked out at 0.768 in [8], 0.112 in experiment [9] and 1.33 in [10]. Besides, the z-score in [4] is 1.08 (inactive).

As for `CCOC(=O)C[C@H]1[C@H](OC(=O)c2ccccc2-c2ccccc2)[C@@H](NC(=O)c2ccccc2)c2cc(OCCCO)ccc2N1C(=O)Cc1ccc(OC)cc1`, the composite z-score in [1] is 0.0521; in experiment [2], -0.0327; in [3] it was 0.0247; in [5], 0.0268; in experiment [6] it was -0.519; in [7], -0.104. Further, the composite z-score in [8] is -0.183; in experiment [9], -0.0633; in experiment [10], 0.264. Moreover, the z-score in experiment [4] is -0.269 (inactive).
